This note sets out measurements from PubChem BioAssay (Tox21).

The nature of test [1]: qHTS assay to identify small molecule antagonists of the estrogen related receptor (ERR) signaling pathway from Tox21 library - cell viability counter screen (AID 1224834). Also: nearly all actives have a fitted effect of over 30% in size. Also: potency is read from the fitted curve at half-maximal effect. An outline of the steps: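 ERR cells, 2,000/well; 6 h settle at 37 C/5% CO2; pin-tool compound transfer in DMSO; 17.5 h at 37 C; CellTiter-Fluor, 30 min; fluorescence intensity.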
A general note: In qHTS, concentration-response curves come from the screen itself.

Test [2] concerns the target Luciferin 4-monooxygenase (Photinus pyralis) (UniProt P08659). Kind of test: qHTS assay to identify small molecule inhibitors of firefly luciferase (AID 1224835). Also: nearly all actives have a fitted effect of over 25% in size. An outline of the steps:
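Quantitative HTS format; KM concentrations of both substrates. Purified P. pyralis FLuc activity quantified from luminescence images.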

The nature of test [3]: qHTS assay to identify small molecule agonists of the constitutive androstane receptor (CAR) signaling pathway - cell viability counter screen (AID 1224836). Also: nearly all actives have a fitted effect of over 45% in size. An outline of the steps: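 Fluorescence from CellTiter-Fluor indicates live cells after 23 h exposure. The human hepatoma line expresses hCAR and a CYP2B6-2.2kb reporter. Incubation medium contains 0.75 uM PK11195 (final).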

Test [4] is described as follows: qHTS assay to identify small molecule antagonists of the estrogen related receptor signaling pathway with the pleiotropic PPARgamma coactivator (PGC) from Tox21 10K library - cell viability counter screen (AID 1224840; active = well fitted cell-killing curve with a large enough effect in the repeat runs, not every such curve was filed as active; also: nearly all actives have a fitted effect of over 40% in size). An outline of the steps: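 Multiplexed viability counter screen in the PGC/ERR cell line: cells treated with DMSO-dissolved compounds for 17.5 hours at 37 C, then viability measured as CellTiter-Fluor fluorescence.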

Test [5] is described as follows: qHTS assay to identify small molecule antagonists of the estrogen related receptor signaling pathway with the pleiotropic PPARgamma coactivator (PGC) from Tox21 10K library (AID 1224841; call rule not given here; also: actives are mostly falling curves and most rising ones were filed inactive; nearly all actives have a fitted effect of over 50% in size; also: potency is read from the fitted curve at half-maximal effect). In a few lines:
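Steps: plate 2,000 PGC/ERR cells per well; incubate 6 h at 37 C with 5% CO2; transfer compounds from DMSO stocks by pin tool; incubate 18 h at 37 C; add One-Glo; measure luminescence 30 min later.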

Test [6] in a line: qHTS assay to identify small molecule agonists of the estrogen related receptor signaling pathway with the pleiotropic PPARgamma coactivator (PGC) from Tox21 10K library (AID 1224842). Also: nearly all actives have a fitted effect of over 15% in size. Also: potency is read from the fitted curve at half-maximal effect. An outline of the steps:
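PGC/ERR reporter cells (NTP line) were seeded 2,000 per well, rested 6 h at 37 C/5% CO2, then pin-dosed with compounds in DMSO for 18 h at 37 C; luciferase read by One-Glo luminescence after 30 min at room temperature.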

A short description of test [7]: qHTS assay to identify small molecule agonists of the hypoxia (HIF-1) signaling pathway - cell viability counter screen (AID 1224844; calls by dose curve; also: nearly all actives have a fitted effect of over 50% in size; also: potency is read from the fitted curve at half-maximal effect). An outline of the steps: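 Cytotoxicity was measured in parallel with the HRE-driven beta-lactamase readout: after 17 hrs of compound exposure at 37C, HRE-bla ME-180 cells received CellTiter-Glo and luminescence was recorded 30 min later.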

Test [8] in a line: qHTS assay to identify small molecule agonists of the hypoxia (HIF-1) signaling pathway (AID 1224846; active = well fitted activation curve with a large enough effect in the signal ratio in the repeat runs, not every such curve was filed as active; the % refers to the signal ratio). In a few lines:
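Compounds from the Tox21 10K library, dissolved in DMSO, are tested for induction of a hypoxia response element–controlled beta-lactamase reporter in ME-180 cells. Exposure lasts 17 hrs at 37C after a 5 hr settling period, followed by CCF4-AM FRET substrate.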

Test [9] can be described thus: qHTS assay to identify small molecule agonists of H2AX - cell viability counter screen (AID 1224847; calls by dose curve; also: top concentration of the series differs between compounds; nearly all actives have a fitted effect of over 30% in size). An outline of the steps:
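Viability of CHO-K1 (wild type) cells after 3 hr compound exposure was measured by CellTiter-Glo luminescence.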

The nature of test [10]: qHTS assay to identify small molecule antagonists of the estrogen related receptor (ERR) signaling pathway from Tox21 library (AID 1224848). Also: nearly all actives have a fitted effect of over 50% in size. Also: potency is read from the fitted curve at half-maximal effect. In a few lines:
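First, 2,000 ERR cells per well were plated and held 6 h at 37 C/5% CO2. Next, compounds in DMSO were pinned in and left 18 h at 37 C. Finally, ONE-Glo was added and luminescence read after 30 min at room temperature.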

A short description of test [11]: qHTS assay to identify small molecule agonists of the estrogen related receptor (ERR) signaling pathway from Tox21 library (AID 1224849; calls by dose curve; also: nearly all actives have a fitted effect of over 15% in size). The following applies: ERR reporter cell line, ONE-Glo luciferase, 18 h; at 92.4 µM (top of the series) unless noted. An outline of the steps: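 Cells carrying the ERR reporter were plated and allowed to settle for 6 h, exposed to library compounds for 18 h at 37 C, then lysed with ONE-Glo and luminescence measured.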

Test [12] can be described thus: qHTS RealTime-Glo MT Cell Viability Assay in HepG2 cells - 24 hour (AID 1224867). Also: nearly all actives have a fitted effect of over 50% in size. An outline of the steps: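 Tox21 10K library screened in qHTS format on HepG2 cells carrying RealTime-Glo reagents. Compounds were added after a 5 h preincubation, and the luminescent signal from continuous culture was measured repeatedly during 40 h treatment.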
The nature of test [13]: qHTS RealTime-Glo MT Cell Viability Assay in HEK293 cells - 32 hour (AID 1224868). Also: nearly all actives have a fitted effect of over 50% in size. Also: potency is read from the fitted curve at half-maximal effect. An outline of the steps: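 Luminescence generated by NanoLuc from substrate produced by living HEK293 cells served as the viability signal. Each value reflects the reading at its stated time point during continuous 40 h compound exposure at 37 C.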
Test [14] is described as follows: A CellTox Green Cytotoxicity Assay to monitor cytotoxicity in HEK293 cells - 0 hour (AID 1224869). Also: nearly all actives have a fitted effect of over 50% in size. In a few lines: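 Cells (HEK293, 600/well) and dye reagent are dispensed together. After 5 h at 37 C, 23 nL compound is pinned in. Plates stay at 37 C for 40 h with fluorescence read at 0h, 8h, 16h, 24h, 32h and 40h.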
Test [15] in a line: qHTS RealTime-Glo MT Cell Viability Assay in HepG2 cells - 40 hour (AID 1224870). Also: nearly all actives have a fitted effect of over 50% in size. Also: potency is read from the fitted curve at half-maximal effect. In a few lines:
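HepG2 cells mixed with RealTime-Glo MT reagents (NanoLuc plus cell-permeant prosubstrate) were seeded at 600 cells/well, incubated 5 h at 37 C/5% CO2, then pinned with compounds in DMSO; nonlytic luminescence tracked viability during 40 h treatment.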

Test [16] in a line: qHTS assay to identify small molecule antagonists of the constitutive androstane receptor (CAR) signaling pathway - cell viability counter screen (AID 1224837). Also: nearly all actives have a fitted effect of over 45% in size. In a few lines: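 Viability was measured with CellTiter-Fluor in a HepG2 line carrying stably transfected hCAR and a CYP2B6-2.2kb construct. Cells were exposed for 23 hr at 37 C to 15 compound concentrations with 50 nM CITCO as agonist.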

In test [17] the target is Nuclear receptor subfamily 1 group I member 3 (Homo sapiens) (UniProt Q14994). Kind of test: qHTS assay to identify small molecule antagonists of the constitutive androstane receptor (CAR) signaling pathway (AID 1224838).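 Also: HepG2 cells stably expressing hCAR with CYP2B6 luciferase reporter stimulated by CITCO; nearly all actives have a fitted effect of over 40% in size.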 An outline of the steps: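 Antagonist mode used CITCO at a final 50 nM to activate CAR in human hepatoma HepG2 cells carrying stable hCAR and a 2.2 kb CYP2B6 promoter-luciferase construct. Compounds were tested at 15 concentrations over 24 h, with luminescence as the end point.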
Sequence of Nuclear receptor subfamily 1 group I member 3 (Homo sapiens) (Q14994 whole entry, looked up): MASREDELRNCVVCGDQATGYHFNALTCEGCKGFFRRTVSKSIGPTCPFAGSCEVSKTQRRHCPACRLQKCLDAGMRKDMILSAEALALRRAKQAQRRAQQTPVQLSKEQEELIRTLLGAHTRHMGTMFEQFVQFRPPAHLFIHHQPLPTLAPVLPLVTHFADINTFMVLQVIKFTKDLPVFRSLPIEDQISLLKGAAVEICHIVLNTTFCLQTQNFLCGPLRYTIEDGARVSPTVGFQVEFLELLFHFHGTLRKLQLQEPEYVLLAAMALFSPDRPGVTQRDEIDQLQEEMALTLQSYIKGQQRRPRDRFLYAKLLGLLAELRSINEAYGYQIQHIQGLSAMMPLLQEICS

Test [18] shares this target. Kind of test: qHTS assay to identify small molecule agonists of the constitutive androstane receptor (CAR) signaling pathway (AID 1224839). Also: nearly all actives have a fitted effect of over 15% in size. In a few lines: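 Stable hCAR/CYP2B6-2.2kb HepG2 line in DMEM with 10% FBS; compounds (15 concentrations) and 0.75 uM PK11195 final, 24 h at 37 C/5% CO2, then ONE-Glo luminescence after 30 min.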
The nature of test [19]: qHTS assay to identify small molecule agonists of H2AX (AID 1224845; active = well fitted activation curve with a large enough effect in the signal ratio in the repeat runs, not every such curve was filed as active; the % refers to the signal ratio). An outline of the steps:
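Wild-type CHO-K1 cells plated overnight, then exposed 3 hr at 37C to compounds at 15 concentrations (0.76% DMSO). Lysed, then HTRF anti-pH2AX(S139)-cryptate/anti-H2AX-d2 detection after 24 hr at room temperature; emissions 665 and 620 nm.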

The target of test [20] is Thyrotropin receptor (Homo sapiens) (UniProt P16473). Kind of test: qHTS assay to identify small molecule agonists of the thyroid stimulating hormone receptor (TSHR) signaling pathway (AID 1224843; calls by dose curve; also: nearly all actives have a fitted effect of over 45% in size). An outline of the steps: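 Compounds are titrated over 15 concentrations, in triplicate, onto TSHR-HEK293 cells seeded at 800/well. Plates sit 30 min at room temperature before cAMP-d2 and anti-cAMP cryptate are added; signal is read after a further hour.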
Sequence of Thyrotropin receptor (Homo sapiens) (P16473 whole entry, looked up): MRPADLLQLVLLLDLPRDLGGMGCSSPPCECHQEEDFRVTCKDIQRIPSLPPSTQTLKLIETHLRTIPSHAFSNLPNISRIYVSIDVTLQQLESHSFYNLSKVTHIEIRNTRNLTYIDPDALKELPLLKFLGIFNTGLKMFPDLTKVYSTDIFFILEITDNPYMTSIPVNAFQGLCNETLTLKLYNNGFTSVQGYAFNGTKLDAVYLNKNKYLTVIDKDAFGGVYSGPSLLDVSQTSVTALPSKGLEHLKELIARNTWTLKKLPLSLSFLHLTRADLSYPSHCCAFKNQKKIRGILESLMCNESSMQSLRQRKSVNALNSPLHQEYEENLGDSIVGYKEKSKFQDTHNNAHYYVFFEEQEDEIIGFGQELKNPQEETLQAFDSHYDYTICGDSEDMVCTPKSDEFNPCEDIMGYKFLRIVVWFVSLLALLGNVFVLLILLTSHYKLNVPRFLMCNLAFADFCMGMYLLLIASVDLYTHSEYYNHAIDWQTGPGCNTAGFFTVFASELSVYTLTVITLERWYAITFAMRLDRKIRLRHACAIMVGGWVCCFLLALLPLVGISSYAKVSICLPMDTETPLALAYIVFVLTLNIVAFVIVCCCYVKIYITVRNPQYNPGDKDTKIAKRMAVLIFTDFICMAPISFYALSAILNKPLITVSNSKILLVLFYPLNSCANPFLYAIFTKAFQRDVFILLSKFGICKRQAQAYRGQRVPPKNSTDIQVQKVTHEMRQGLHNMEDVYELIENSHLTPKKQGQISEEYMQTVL

The structures appear in SMILES notation. Unmarked numbers belong to inactive results. Inconclusive results are not listed. Calls of active or inactive are those of the source. Unless noted, calls follow the shape of the dose curve; as a rule, active = well fitted curve in the direction sought with a large enough effect in the repeat runs; inconclusive = weak or mixed curves; inactive = no such curve, though single readings can be large; an effect the other way counts as inactive or inconclusive.
% is scaled to controls: 0 for no effect and ±100 for the full control effect.

Sequence of Luciferin 4-monooxygenase (Photinus pyralis) (P08659 whole entry, looked up): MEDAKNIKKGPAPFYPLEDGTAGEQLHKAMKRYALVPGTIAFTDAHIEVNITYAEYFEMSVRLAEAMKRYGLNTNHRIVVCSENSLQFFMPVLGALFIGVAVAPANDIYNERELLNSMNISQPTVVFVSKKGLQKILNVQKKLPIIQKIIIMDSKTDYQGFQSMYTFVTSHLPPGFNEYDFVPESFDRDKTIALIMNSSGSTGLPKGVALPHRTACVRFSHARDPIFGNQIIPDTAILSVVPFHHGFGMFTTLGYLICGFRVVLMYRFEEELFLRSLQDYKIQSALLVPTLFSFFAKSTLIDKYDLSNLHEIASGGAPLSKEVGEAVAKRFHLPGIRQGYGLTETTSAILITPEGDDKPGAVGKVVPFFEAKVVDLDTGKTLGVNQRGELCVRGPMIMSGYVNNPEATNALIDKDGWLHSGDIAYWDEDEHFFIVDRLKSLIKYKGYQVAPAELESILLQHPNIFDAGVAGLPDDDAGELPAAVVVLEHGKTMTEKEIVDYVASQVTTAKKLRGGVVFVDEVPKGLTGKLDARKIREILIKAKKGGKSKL

Turning to `CC[N+](CC)(CCNC(=O)C(=O)NCC[N+](CC)(CC)Cc1ccccc1Cl)Cc1ccccc1Cl`, the Potency entry in test [1], in test [2], in [3], in test [4], in [5] and in test [6] was “inactive” in each case. The Potency result in [7], in test [9], in test [10], in test [12], in test [13] and in test [14] was “inactive” each time. The Potency result in test [15] is “inactive”. In addition, the call in test [8] was inactive. Further, in [11], the activity change, positive = activation was 8.73% [at 42.5 µM].

For the compound `CCCCCCCCCI`, the Potency entry in test [1], in [3], in test [16], in [17], in test [18] and in [4] was “inactive” each time. Also, the Potency result in test [5], in [7], in test [10], in test [13] and in test [14] was “inactive” in each case. In addition, the Potency is 8.79 µM (active) in [6] and 25 µM (active) in test [15]. Further, the outcome in test [8] was inactive. Moreover, the activity change, positive = activation in test [11] is 3.18%.

Take `O=C1NC(=O)c2cc([N+](=O)[O-])ccc21`: the Potency result in [1], in test [2], in test [3], in test [4], in [7] and in test [19] was “inactive” in each case. For the same compound, the Potency entry in test [9], in [12], in test [13], in test [14] and in test [15] was “inactive” in each case. For the same compound, the result in test [8] was inactive.

On to `C[C@H]1c2cccc(O)c2C(O)=C2C(=O)[C@]3(O)C(O)=C(C(N)=O)C(=O)[C@@H](N(C)C)[C@@H]3[C@@H](O)[C@@H]21`, for which the Potency entry in [1], in test [2], in test [16], in [17], in test [18] and in test [4] was “inactive” each time. In addition, the Potency entry in test [6], in [7], in [19], in [12], in test [13] and in [14] was “inactive” throughout. In addition, the Potency result in test [15] is “inactive”. Besides, the compound was called inactive in [8]. Moreover, the Potency in [10] is 18.8 µM (active). For the same compound, the activity change, positive = activation in [11] was -33.4% [at 42.5 µM].

For `CC(C)c1nc(CN(C)C(=O)N[C@H](C(=O)N[C@@H](Cc2ccccc2)C[C@H](O)[C@H](Cc2ccccc2)NC(=O)OCc2cncs2)C(C)C)cs1`, the Potency in test [1] was 13.3 µM (active); in test [5], 23.7 µM (active); in test [7] it was 9.52 µM (active); in [10], 21.1 µM (active); in [13] it was 21.3 µM (active). Moreover, the Potency result in [2], in [17], in test [18], in test [6], in test [20] and in test [19] was “inactive” each time. Besides, the Potency result in test [12], in test [14] and in [15] was “inactive” throughout. Moreover, the call in [8] was inactive. The activity change, positive = activation in [11] was -41.1% [at 42.5 µM].

For `Cc1c(C)c2c(c(C)c1OC(=O)CCC(=O)OCCO)CC[C@@](C)(CCC[C@H](C)CCC[C@H](C)CCCC(C)C)O2`, the Potency result in test [1], in test [2], in test [17], in test [18], in [6] and in [7] was “inactive” throughout. Further, the Potency entry in test [19], in test [12], in [13], in [14] and in [15] was “inactive” in each case. In test [5], the Potency was 21.1 µM (active). In test [8], the outcome was inactive. In addition, the activity change, positive = activation in test [11] was -48.8% [at 42.5 µM].

For `CC(=O)c1ccc([N+](=O)[O-])cc1`, the Potency result in [1], in [2], in test [3], in test [4], in test [5] and in test [6] was “inactive” throughout. Also, the Potency result in test [9], in test [10], in test [12], in [13], in test [14] and in test [15] was “inactive” each time. Moreover, the result in test [8] was inactive. The activity change, positive = activation in test [11] was 1.22%.
